These results are taken from PubChem BioAssay.

The test system of assay [1] is XIP peptide (Xip251-270) binding. The assay is described as follows: XIP fragment 251-270 binding compounds – biochemical, small-molecule microarray, fluorescence 635/667 nm, 0.1 µg/mL protein, primary screen (AID 1182). To be noted: fluorescent protein binding, 635 nm, higher = more signal, called active from +8 up or from −8 down.
Assay [2] concerns XIP peptide (Xip251-270). The assay is described as follows: compounds binding XIP fragment 251-270 – biochemical, small-molecule microarray, fluorescence 635/667 nm, 0.5 µg/mL protein, primary screen (AID 1183). To be noted: fluorescence 635 nm, higher = more signal.
Assay [3] is described as follows: blood-stage malaria parasite viability loss – strain 3D7, DAPI fluorescence, 100 nL, primary screen (AID 1184).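 Further: parasites grown inside human red blood cells in medium with human serum.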 To be noted: P. falciparum 3D7 growth, 3 d, higher = more signal.
The target in assay [4] is Homeobox protein Hox-A13 (Mus musculus) (UniProt Q62424). The assay is described as follows: disruptors of Hoxa13 oligonucleotide interaction – biochemical, fluorescence polarization, labeled oligonucleotide, primary screen (AID 1185). Particulars: Hoxa13:DNA binding, 15 min, higher = more signal, called active from +8 up or from −8 down.
Homeobox protein Hox-A13 (Mus musculus), sequence (Q62424 whole entry, looked up): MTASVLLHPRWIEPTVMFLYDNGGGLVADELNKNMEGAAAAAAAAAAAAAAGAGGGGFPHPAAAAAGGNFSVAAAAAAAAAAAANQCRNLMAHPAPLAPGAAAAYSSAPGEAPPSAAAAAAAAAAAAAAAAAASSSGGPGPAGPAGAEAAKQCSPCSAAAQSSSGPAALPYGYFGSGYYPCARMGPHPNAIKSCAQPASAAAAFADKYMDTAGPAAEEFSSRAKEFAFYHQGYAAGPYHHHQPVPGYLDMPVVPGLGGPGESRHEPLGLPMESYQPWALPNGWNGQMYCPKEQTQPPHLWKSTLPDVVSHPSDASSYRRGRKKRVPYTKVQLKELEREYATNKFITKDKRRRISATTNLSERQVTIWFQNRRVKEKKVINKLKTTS
Assay [5] in a line: blockers of DNA damage checkpoint Chk1 activation – imaging, HeLa, hydroxyurea, phospho-Chk1 antibody, percent positive cells, primary screen (AID 1186). To be noted: hydroxyurea-induced phospho-Chk1 immunofluorescence imaging, higher = more signal.
Assay [6] is described as follows: blockers of DNA damage checkpoint Chk1 activation – imaging, HeLa, hydroxyurea, phospho-Chk1 nuclear intensity, primary screen (AID 1187). Particulars: hydroxyurea-induced phospho-Chk1 immunofluorescence imaging, higher = more signal.

The source made the active and inactive calls. Unless noted, how the calls were made is not given here.

`COc1cccc(C(=O)O[C@H]2CC[C@]3(C)C4=C(CCC3C2(C)C)[C@]2(C)CC[C@H]([C@H](C)CCCC(C)C)[C@@]2(C)CC4)c1` (stereo partly specified): the composite z-score in assay [1] is -0.019 (inactive); in assay [2], -0.519. For the same compound, the z-score in assay [3] is -0.0127; in assay [4], -0.87 (inactive); in assay [5], 0.811 (inactive); in assay [6] it was 1.77 (inactive).
In the case of `CN1C=C(C(=O)OCCS(C)(=O)=O)C(C(=O)OCCS(C)(=O)=O)=CC(CCCO)=CC1C1CC1` (stereo unspecified), the composite z-score in assay [1] is 1.7 (inactive); in assay [2], 0.01. In addition, the z-score in assay [3] was -0.766; in assay [4] it was -5.26 (inactive); in assay [5], -1.31 (inactive); in assay [6] it was -0.118 (inactive).
With `[N-]=[N+]=NCc1ccccc1C[C@]1(C(=O)NCC(O)CO)N=C(c2ccc(OCCCO)cc2)O[C@H]1c1ccccc1N=[N+]=[N-]` (stereo partly specified), the values for the composite z-score in assay [1] and in assay [2] were -0.188 (inactive) and 0.0926, respectively. Moreover, the z-score in assay [3] is -2.25; in assay [4] it was -3.25 (inactive); in assay [5], -0.985 (inactive); in assay [6], -1.52 (inactive).
Regarding `COC(=O)[C@@]1(Cc2ccccc2)[C@H]2c3cc(C(=O)N4CCCC4)n(C)c3C[C@H]2CN1C(=O)c1ccccc1`, the composite z-score is -0.0625 (inactive) in assay [1] and 0.46 in assay [2]. Further, the z-score in assay [3] was -0.994; in assay [4], -5.7 (inactive); in assay [5], 0.0684 (inactive); in assay [6], -0.0761 (inactive).
Turning to `O=c1cccc(CCc2ccccc2)o1`, the composite z-score is 0.223 (inactive) in assay [1] and 0.903 in assay [2]. Also, the z-score was 2.16 in assay [3], -3.17 (inactive) in assay [4], 0.576 (inactive) in assay [5] and 0.158 (inactive) in assay [6].
Turning to `CC(C)NC(=O)[C@@]1(Cc2ccccc2I)c2ccccc2C(=O)N(Cc2ccccc2)[C@H]1c1ccc(CO)cc1`, the composite z-score in assay [1] is 0.257 (inactive); in assay [2] it was 0.784. Besides, the z-score in assay [3] is -1.22; in assay [4] it was -4.87 (inactive); in assay [5] it was -0.303 (inactive); in assay [6], -0.346 (inactive).
In the case of `C=CC[C@@H](OC(=O)Nc1ccc(OC)cc1)c1ccc(O)c2ccccc12`, the composite z-score in assay [1] is 1.08 (inactive); in assay [2], 0.737. The z-score was -0.166 in assay [3], -0.5 (inactive) in assay [4], 0.311 (inactive) in assay [5] and 0.626 (inactive) in assay [6].
In the case of `CCCC[C@H]1OB(O)C[C@H]2C1=C(C)C[C@H]1C(=O)N(Cc3ccccc3)C(=O)[C@H]12`, the composite z-score in assay [1] was 0.0643 (inactive); in assay [2], 0.911. The z-score was 0.508 in assay [3], -7.36 (inactive) in assay [4], -0.128 (inactive) in assay [5] and -0.379 (inactive) in assay [6].
Regarding `O=c1oc(-c2ccccc2)nc2cc(Br)ccc12`, the composite z-score in assay [1] is -0.208 (inactive); in assay [2], -0.0114. Moreover, the z-score was 1.64 in assay [3], 4.46 (inactive) in assay [4], 0.208 (inactive) in assay [5] and 0.0639 (inactive) in assay [6].
For the compound `O=C1OCCC=C[C@H]2OC34C=CCN(Cc5ccccc5)C(=O)[C@H]3N(CCCO)C(=O)[C@@H]4C12` (stereo partly specified), the composite z-score in assay [1] was 0.17 (inactive); in assay [2] it was -0.461. In addition, the z-score in assay [3] is -2.21; in assay [4], -4.21 (inactive); in assay [5] it was -0.16 (inactive); in assay [6], -0.035 (inactive).
As for `O=C(NCc1ccccc1)[C@]1(CCS(=O)(=O)c2ccccc2)N=C(c2ccc(OCCCO)cc2)O[C@@H]1c1ccccc1`, the figures for the composite z-score in assay [1] and in assay [2] were 0.605 (inactive) and 0.678, respectively. Further, the z-score is -2.18 in assay [3], -1.13 (inactive) in assay [4], -0.362 (inactive) in assay [5] and -0.255 (inactive) in assay [6].
On to `C=CCC(OC(C)=O)[C@@H]1[C@@H](N(Cc2ccc(-c3cccc(C(F)(F)F)c3)o2)C(=O)c2ccc(C)cc2)c2cc(OCCCO)ccc2N1C(=O)c1ccc(-c2ccccc2)cc1` (stereo partly specified), for which the composite z-score in assay [1] is 2.96 (inactive); in assay [2] it was 0.0783. For the same compound, the z-score in assay [3] is -2.5; in assay [4], -1.07 (inactive); in assay [5], -0.205 (inactive); in assay [6] it was -0.266 (inactive).
On to `C=CC(=C)C1=CCO[C@@H]1[C@H]1CCCN1S(=O)(=O)c1ccccc1[N+](=O)[O-]`, for which the composite z-score in assay [1] is 0.162 (inactive); in assay [2], 0.281. The z-score in assay [3] was -1.51; in assay [4], -2.41 (inactive); in assay [5], -0.0283 (inactive); in assay [6], 0.0588 (inactive).
Take `C#CCN(C(/C=C/c1ccccc1)CO)C(C(=O)O)c1ccccc1` (stereo unspecified): the composite z-score in assay [1] was 0.194 (inactive); in assay [2], -0.722. For the same compound, the z-score was -2.23 in assay [3], 0.9 (inactive) in assay [4], 0.301 (inactive) in assay [5] and 0.353 (inactive) in assay [6].
With `Cc1ccccc1C(O)C1C=CC2C(=O)N(C)C(=O)C2N1N1CCCCC1` (stereo unspecified), the composite z-score in assay [1] is 0.547 (inactive); in assay [2] it was 0.576. Further, the z-score was 0.737 in assay [3], -6.67 (inactive) in assay [4], 0.193 (inactive) in assay [5] and -0.0403 (inactive) in assay [6].
For `COCCCNC(=O)[C@@]1(CCC(=O)OC(C)(C)C)N=C(c2ccc(OCCCO)cc2)O[C@H]1c1ccccc1CN=[N+]=[N-]`, the figures for the composite z-score in assay [1] and in assay [2] were 0.748 (inactive) and 0.761, respectively. The z-score in assay [3] is -1.99; in assay [4], -5.33 (inactive); in assay [5], -0.376 (inactive); in assay [6] it was -0.101 (inactive).
